Assay results: ChEMBL document CHEMBL4513216, “Probing the Open Global Health Chemical Diversity Library for Multistage-Active Starting Points for Next-Generation Antimalarials” (ACS Infect Dis, 2020)
Among all 69,000 compounds or so, about 8,600 (12%) showed an effect of 50% or more. This is one part of a sample in which strong results are shown more often than they occur.

These compounds were tested on Plasmodium berghei (assay: Screen against P. berghei liver stage (PbLuc), transformed with Luciferase, at 10uM). Conditions: tested at 10 uM.
Type: functional, HepG2

SMILES	INHIBITION [%]
O=C(Cc1ccc(O)cc1)N1CCCC(O)(CN2CCOCC2)CC1 (configuration not stated)	30.4
COC(=O)[C@@H]1CCCN1C(=O)c1cn(CCCc2ccccc2)nn1	2.4
O=C(NCC(=O)N1CCN(c2ccccc2)CC1)c1sccc1C1CC1	92
Clc1cccc(Cl)c1CN(CCCN1CCOCC1)Cc1cccnc1	19.3
CC(C)(O)CN1CCN(C(=O)COCC2CC2)CC1	-38.8
CC(=O)c1c(O)n(C)c2ccc(F)cc12	5.75
CCN(C)C(=O)c1ccc(N2CCC(Oc3cccc(F)c3)CC2)nc1	61
C1CC(c2noc(C3CC3)n2)CN(Cc2noc(C3CC3)n2)C1 (configuration not stated)	17.8
COC(=O)CN1CC(c2nc(Cc3ccccc3)no2)C1	-14.6
CN(CCC(N)=O)Cc1cc(Br)cs1	24
CCc1ccc(CN2CCC3(CC2)NC(=O)CC3c2ccncc2)o1 (configuration not stated)	21.6
CCOCCN1CCC=C(C2c3nc[nH]c3CCN2C(C)=O)C1 (configuration not stated)	36.6
O=C(O)CCc1cc2n(n1)CCCN(C(=O)c1ccc(Cl)s1)C2	51.5
CCN1CC[C@@]2(C(=O)N3CCOCC3)CCN(C(=O)CC(C)C)CC[C@@H]12	11.2
CCN(C)c1ccc(C(=O)NCCCc2ccccn2)cn1	-17.9
CCN1CCC(CNCc2c[nH]nc2C(C)(C)C)C1 (configuration not stated)	11.4
CN1CCN(C(=O)c2cc(-c3cnc(N4CCCC4)nc3)cn2C)CC1	-2.17
CN(CC(=O)N1CCC(OCc2cccnc2)CC1)c1ccccc1	5.91
Cn1ncc2c(NC3CCC3)nc(-c3ccncc3)nc21	33.7
Cc1noc(C)c1CN1CCCC2(CCN(CC3CCCC3)C2)C1 (configuration not stated)	49.4
CN1CCCC(CCC(=O)N2CCc3onc(C(=O)N(C)C)c3C2)C1 (configuration not stated)	12
O=C1NCCc2c1sc1ccc(C(=O)N3CC[C@H](CO)[C@H](O)C3)cc21	12.1
Cc1ccc(C(=O)N2C[C@H]3CCC[C@@]3(COCC3CCOCC3)C2)o1	62.5

SMILES	INHIBITION [%]
O=C(NCc1ccccc1F)C1=NOC2(CCNC2)C1 (configuration not stated)	7.65
Cc1nccn1CCCN1CCC2(CCC(=O)N(CC3CC3)C2)CC1	34.5
Cc1nc2c(c(C)c1CC(=O)NCc1cccs1)c(=O)[nH]n2C	-0.219
COc1ccc(C(C)NC(=O)Cn2ccc(=O)n(C)c2=O)cc1F (configuration not stated)	-29.8
O=C([C@H]1CC[C@@H]2[C@@H](CCN2Cc2nccs2)O1)N1CCOCC1	-1.12
COc1ccc(NS(=O)(=O)C=c2[nH]c(=O)n3cccc3c2=O)cc1Cl	86.4
CNC(=O)CCc1cc(C2CCNCC2)nc(C)n1	27.8
CS(=O)(=O)N1CCC(Nc2ccnc3ccc(Cl)cc23)CC1	-20.6
O=C(CCN1CCCO1)N1CC[C@@H](CNC(=O)N2CCCC2)[C@H](O)C1	43.7
CC1(c2ccc(Br)cc2)CC(=O)N(CC(N)=O)C1=O (configuration not stated)	51.8
COCC(=O)N1CCC2(CC1)CN(c1ccccn1)CCO2	62.5
COc1c(C(=O)NCC(C)C)nnn1Cc1ccccc1	53.2
Cc1nc(-c2ccccc2)n(CC(=O)NC2CCCCC2)n1	37.4
CCOc1ccc(C2CCCN2C(=O)NCCn2ccnc2)cc1 (configuration not stated)	8.85
COCC(=O)N1CCC(c2cc(N(C)C)cc(C)n2)CC1	44.3
CCCn1ncc(-c2ccnc(NC3CCCc4ccccc43)n2)c1C (configuration not stated)	77.2
Cc1cccc(NCc2nc(C)ccc2O)c1	24.8
Cc1cc(C)n(Cc2cc(C(=O)N3CCCCC3c3nccs3)n[nH]2)n1 (configuration not stated)	7.83
COCCc1noc(CN2CCCC2c2noc(C3CC3)n2)n1 (configuration not stated)	-14.1
COCc1nc(C(=O)NS(=O)(=O)c2ccc(OC)c(C)c2)cs1	52.6
O=C(CCc1ccco1)NS(=O)(=O)N1CCOc2ccccc21	25.2
CCNc1ncc(C(=O)N(C)C(C)c2ccc3c(c2)OCCO3)cn1 (configuration not stated)	15.8
Cc1csc(C(C#N)C(=O)NCc2cccnc2)n1 (configuration not stated)	26.5

SMILES	INHIBITION [%]
CN(C)CC(=O)N1CCC2(CC1)COCCN(Cc1ccncc1)C2	61.4
CN(C)CCN1CCO[C@H]2CN(Cc3cnn(C)c3)C[C@H]21	-57.1
COC[C@@]12CCC[C@@H]1CN(C(=O)N1CCCC1)C2	18.6
COc1cccc(CC2CCCN2CCCC#N)c1 (configuration not stated)	34.1
Cc1csc(C2CCCCN2C(=O)c2cc(C(C)C)[nH]n2)n1 (configuration not stated)	70.8
CS(=O)(=O)c1cn[nH]c1C1CCCN(C(=O)Cn2cccn2)C1 (configuration not stated)	2.71
CCOc1cccc(C(=O)Nc2ccn(CC)n2)c1	-35.4
O=C(Nc1ccc(N2CCCC2)nc1)N1CCc2ccccc2C1	63.5
CCN(C)S(=O)(=O)N1C[C@H]2CC[C@@H](C1)N(Cc1cscn1)C2=O	-23.7
O=C(NCCNc1ncccn1)N1CCCC1	-0.113
O=C(O)c1cc(S(=O)(=O)Nc2cc(Cl)ccc2F)cc2c1OCCO2	27.6
CCc1cc(CNC(=O)Nc2cc(F)ccc2N2CCCCC2)on1	26.6
CC(=O)N1CCN(CCNc2ncc(Br)cc2C)CC1	54.4
COc1nn(C)c2c1CCCN(C(=O)c1cccc(C)n1)C2	31.2
CC(=O)Nc1ccc(SCC(O)COCc2ccc3c(c2)OCO3)cc1 (configuration not stated)	25.8
CNC(=O)[C@@H]1[C@@H](c2ccccc2)CN2CCN(Cc3ccccn3)C[C@H]12	20
CN(C)CC1CN(C(=O)Cc2ccccc2)Cc2nccn2C1 (configuration not stated)	31.6
Cc1ccc(-n2cnc(Cl)c2CO)cc1	40.9
Cc1cc(C(=O)N2CCCN(Cc3cnn(C(C)C)c3)CC2)no1	39.3
Cc1ccc([C@H]2CN(C(=O)CC3CCC3)C[C@@H]2N)o1	-92.8
OCCNc1cc(N2CCN(Cc3ccccc3)C(CCO)C2)ncn1 (configuration not stated)	-11.8
